# Laboratory results reported in the supplement of paper PMC10849652.
# Of roughly 8,800 targets only a part is listed; those with a hit were picked by preference. About 0.5% of all pairs of compound and target were hits. A number with no mark means an inactive call.
# Key:
# Test in all cases: log2 fold change, soluble protein after heating vs DMSO (PISA); higher = thermal stabilisation; K562 lysate, 10 uM; active = over 0.2 and 3.5 SD of the protein, either way, in both replicates (recomputed)
# ibrutinib = compound: C=CC(=O)N1CCC[C@@H](n2nc(-c3ccc(Oc4ccccc4)cc3)c3c(N)ncnc32)C1 [ibrutinib]
# Method in brief: (§1)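 Dounce homogenisation of K562 pellets in PBS pH 7.4 with 1 mM MgCl2 produced a crude extract, used at 1 mg/mL protein. Exposure to 10 μM compound lasted 30 min, and aliquots were then heated for 3 min across 48°C-58°C, pooled and brought to 0.5% NP-40 at 4°C. The supernatant after 21,000xg for 90 min was quantified by TMTpro 16plex LC-MS/MS with channel sums equalised. Duplicate values are given as log-two fold change in thermal stability relative to solvent controls.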
# [1] = compound: CC(=O)c1cnc2ccc(-c3cc(Cl)c(O)c(Cl)c3)nc2c1N[C@H]1CC[C@H](CN(C)C)CC1
# Method in brief: as §1
# ralimetinib = compound: CC(C)(C)Cn1c(N)nc2ccc(-c3[nH]c(C(C)(C)C)nc3-c3ccc(F)cc3)nc21 [ralimetinib]
# Method in brief: as §1
# [2] = compound: CC(C)(O)CC(=O)NCCn1ccc2ncnc(Nc3ccc(Oc4cccc(C(F)(F)F)c4)c(Cl)c3)c21
# Method in brief: as §1
# [3] = compound: CC(C)C1=C2N=C(C=C(N2N=C1)NCC3=CC=CC=C3)NCCCCCCN
# Method in brief: as §1
# [4] = compound: CC1=C(C(CC(=O)N1)C2=CC=C(C=C2)C(F)(F)F)C(=O)NC3=C(C=C4C(=C3)C=NN4)F
# Method in brief: as §1
# [5] = compound: CC1=C(C2=C(C=C1)C(=O)C3=CC=CC=C3N2CCCN)C
# Method in brief: as §1
# [6] = compound: CC1=C(C=C(C=C1)NC(=O)C2=CC(=CC=C2)C(C)(C)C#N)NC3=CC4=C(C=C3)N=CN(C4=O)C
# Method in brief: as §1
# [7] = compound: CC1=C(C=C(C=C1)NC(=O)C2=CC(=CC=C2)N(C)C)NC(=O)C3=CC=C(C=C3)O
# Method in brief: as §1
# [8] = compound: CC1=CC=C(C=C1)SC2=C3C=C(SC3=CN=C2)C(=O)N
# Method in brief: as §1
# Chain of UniProt P51532 (P51532 whole entry, looked up): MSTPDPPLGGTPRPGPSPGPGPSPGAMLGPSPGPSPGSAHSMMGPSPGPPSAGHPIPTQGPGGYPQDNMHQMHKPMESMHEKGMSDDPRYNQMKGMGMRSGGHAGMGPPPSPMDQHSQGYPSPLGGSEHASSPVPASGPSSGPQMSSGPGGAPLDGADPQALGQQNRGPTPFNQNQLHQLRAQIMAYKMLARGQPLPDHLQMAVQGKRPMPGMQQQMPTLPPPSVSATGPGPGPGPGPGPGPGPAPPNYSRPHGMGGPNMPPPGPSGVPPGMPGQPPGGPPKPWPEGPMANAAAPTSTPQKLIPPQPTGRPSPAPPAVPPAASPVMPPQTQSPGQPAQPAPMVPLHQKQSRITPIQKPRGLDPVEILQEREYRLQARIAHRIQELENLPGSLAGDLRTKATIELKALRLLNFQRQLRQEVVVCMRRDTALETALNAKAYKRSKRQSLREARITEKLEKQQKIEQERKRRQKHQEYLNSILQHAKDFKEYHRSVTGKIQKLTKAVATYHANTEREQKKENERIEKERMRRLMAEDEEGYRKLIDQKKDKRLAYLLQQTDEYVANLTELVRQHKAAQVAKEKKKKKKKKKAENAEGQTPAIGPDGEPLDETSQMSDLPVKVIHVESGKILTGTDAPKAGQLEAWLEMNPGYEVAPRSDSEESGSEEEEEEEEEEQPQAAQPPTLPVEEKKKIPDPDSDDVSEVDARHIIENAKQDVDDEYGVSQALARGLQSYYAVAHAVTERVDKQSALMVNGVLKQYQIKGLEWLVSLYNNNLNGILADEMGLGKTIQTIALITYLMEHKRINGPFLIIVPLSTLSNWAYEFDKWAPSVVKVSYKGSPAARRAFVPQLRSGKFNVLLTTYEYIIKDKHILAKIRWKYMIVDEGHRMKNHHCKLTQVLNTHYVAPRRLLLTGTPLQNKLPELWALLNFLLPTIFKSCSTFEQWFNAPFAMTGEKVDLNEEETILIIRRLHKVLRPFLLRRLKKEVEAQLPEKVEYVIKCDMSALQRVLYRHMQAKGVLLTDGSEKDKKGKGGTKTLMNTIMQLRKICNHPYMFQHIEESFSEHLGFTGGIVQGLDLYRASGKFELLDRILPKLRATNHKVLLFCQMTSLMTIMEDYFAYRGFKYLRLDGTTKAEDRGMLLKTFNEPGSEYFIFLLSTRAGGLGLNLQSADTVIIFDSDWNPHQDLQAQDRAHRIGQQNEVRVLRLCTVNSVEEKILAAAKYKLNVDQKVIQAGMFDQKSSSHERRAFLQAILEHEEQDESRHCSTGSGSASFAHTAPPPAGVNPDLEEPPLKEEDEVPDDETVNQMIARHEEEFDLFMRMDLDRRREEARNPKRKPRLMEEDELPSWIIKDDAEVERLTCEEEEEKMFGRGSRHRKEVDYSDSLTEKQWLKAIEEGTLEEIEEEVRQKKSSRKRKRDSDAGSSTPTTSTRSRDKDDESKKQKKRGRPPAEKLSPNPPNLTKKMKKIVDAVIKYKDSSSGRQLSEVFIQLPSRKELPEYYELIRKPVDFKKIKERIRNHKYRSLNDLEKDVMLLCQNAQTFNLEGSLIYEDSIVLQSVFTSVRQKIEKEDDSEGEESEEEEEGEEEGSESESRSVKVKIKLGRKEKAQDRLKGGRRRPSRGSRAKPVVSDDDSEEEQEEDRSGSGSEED
# Chain of UniProt Q9UQE7 (Q9UQE7 whole entry, looked up): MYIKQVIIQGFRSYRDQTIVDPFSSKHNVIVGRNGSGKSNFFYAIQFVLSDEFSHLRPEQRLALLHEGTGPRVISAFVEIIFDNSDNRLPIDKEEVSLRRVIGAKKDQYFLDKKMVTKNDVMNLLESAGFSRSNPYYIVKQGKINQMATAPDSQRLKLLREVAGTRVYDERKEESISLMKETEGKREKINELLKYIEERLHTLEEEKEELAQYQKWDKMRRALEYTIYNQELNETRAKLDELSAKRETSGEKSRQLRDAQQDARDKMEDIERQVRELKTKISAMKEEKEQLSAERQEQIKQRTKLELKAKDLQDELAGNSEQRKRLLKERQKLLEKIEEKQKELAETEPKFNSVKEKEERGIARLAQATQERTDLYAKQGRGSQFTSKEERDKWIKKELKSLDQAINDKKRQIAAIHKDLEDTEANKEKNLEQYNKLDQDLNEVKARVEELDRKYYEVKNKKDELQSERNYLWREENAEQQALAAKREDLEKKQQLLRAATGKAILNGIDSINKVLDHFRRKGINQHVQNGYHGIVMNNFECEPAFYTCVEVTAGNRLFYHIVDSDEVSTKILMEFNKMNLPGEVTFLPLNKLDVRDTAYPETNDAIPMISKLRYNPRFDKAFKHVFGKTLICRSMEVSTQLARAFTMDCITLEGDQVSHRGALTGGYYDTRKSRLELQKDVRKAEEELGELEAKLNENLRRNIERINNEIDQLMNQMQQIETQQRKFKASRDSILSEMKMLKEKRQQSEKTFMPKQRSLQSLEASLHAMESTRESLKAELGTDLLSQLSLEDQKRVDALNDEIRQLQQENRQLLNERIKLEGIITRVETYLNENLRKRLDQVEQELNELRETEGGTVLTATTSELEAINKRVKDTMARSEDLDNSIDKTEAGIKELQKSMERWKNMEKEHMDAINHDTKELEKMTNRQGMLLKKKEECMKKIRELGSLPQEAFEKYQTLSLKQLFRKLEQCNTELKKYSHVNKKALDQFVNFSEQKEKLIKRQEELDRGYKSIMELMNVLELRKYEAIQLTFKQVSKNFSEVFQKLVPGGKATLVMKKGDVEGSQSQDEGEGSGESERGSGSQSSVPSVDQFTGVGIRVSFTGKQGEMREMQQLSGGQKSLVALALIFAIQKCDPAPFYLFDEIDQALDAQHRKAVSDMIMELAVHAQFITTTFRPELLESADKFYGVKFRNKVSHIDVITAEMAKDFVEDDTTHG
# Chain of UniProt Q96DI7 (Q96DI7 whole entry, looked up): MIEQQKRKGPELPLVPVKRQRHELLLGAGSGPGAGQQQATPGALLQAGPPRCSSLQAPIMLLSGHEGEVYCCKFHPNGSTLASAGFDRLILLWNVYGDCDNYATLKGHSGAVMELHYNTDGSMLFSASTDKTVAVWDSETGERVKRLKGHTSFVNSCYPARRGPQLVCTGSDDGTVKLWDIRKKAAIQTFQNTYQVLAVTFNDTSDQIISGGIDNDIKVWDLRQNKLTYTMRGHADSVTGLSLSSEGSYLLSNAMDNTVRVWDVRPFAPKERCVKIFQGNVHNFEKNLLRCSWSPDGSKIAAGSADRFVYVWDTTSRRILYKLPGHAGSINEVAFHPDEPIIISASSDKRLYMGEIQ
# Chain of UniProt P53985 (P53985 whole entry, looked up): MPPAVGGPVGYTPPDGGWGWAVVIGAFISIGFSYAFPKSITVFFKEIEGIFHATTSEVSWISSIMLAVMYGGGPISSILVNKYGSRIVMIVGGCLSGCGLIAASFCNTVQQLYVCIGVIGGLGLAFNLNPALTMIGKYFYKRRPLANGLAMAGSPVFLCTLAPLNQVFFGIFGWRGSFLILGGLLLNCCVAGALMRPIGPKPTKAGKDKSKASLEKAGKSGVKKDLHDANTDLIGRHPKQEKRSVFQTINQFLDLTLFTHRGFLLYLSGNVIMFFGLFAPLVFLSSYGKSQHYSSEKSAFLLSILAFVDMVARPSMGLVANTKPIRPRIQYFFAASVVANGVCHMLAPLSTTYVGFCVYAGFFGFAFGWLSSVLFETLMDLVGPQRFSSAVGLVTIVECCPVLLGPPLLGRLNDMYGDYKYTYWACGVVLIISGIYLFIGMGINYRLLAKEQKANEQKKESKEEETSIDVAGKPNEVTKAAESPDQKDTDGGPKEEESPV
# Chain of UniProt Q8NDV3 (Q8NDV3 whole entry, looked up): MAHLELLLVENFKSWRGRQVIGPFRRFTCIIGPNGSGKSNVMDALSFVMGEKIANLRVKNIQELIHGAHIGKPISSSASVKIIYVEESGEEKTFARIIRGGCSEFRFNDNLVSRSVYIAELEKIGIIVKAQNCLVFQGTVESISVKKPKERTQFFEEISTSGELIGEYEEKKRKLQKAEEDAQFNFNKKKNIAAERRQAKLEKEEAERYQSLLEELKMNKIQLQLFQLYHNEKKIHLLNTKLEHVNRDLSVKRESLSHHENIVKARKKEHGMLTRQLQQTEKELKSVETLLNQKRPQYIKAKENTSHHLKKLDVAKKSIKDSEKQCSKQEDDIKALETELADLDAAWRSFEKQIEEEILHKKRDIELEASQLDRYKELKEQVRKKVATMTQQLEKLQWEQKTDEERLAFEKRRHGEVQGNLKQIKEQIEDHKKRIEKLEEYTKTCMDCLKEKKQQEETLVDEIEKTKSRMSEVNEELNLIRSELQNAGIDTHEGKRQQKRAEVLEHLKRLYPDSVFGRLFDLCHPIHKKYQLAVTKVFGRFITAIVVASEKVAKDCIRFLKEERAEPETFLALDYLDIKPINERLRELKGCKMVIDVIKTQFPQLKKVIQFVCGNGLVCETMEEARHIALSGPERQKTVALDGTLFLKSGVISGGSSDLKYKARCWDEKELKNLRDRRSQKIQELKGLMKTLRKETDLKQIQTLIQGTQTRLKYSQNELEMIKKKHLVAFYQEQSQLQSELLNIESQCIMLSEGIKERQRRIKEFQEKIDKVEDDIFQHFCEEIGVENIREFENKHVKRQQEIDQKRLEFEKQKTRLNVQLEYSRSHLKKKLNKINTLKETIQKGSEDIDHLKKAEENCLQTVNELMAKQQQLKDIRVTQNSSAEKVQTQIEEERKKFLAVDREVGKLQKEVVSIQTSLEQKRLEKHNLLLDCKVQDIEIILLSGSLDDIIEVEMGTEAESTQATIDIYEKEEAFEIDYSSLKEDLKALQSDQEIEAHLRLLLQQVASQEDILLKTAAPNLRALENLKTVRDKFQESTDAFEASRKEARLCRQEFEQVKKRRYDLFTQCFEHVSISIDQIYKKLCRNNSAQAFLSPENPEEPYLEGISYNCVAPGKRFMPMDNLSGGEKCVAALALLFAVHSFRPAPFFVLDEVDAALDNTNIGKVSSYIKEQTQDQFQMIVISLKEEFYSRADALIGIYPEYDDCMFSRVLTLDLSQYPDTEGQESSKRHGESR
# Chain of UniProt Q9UJC5 (Q9UJC5 whole entry, looked up): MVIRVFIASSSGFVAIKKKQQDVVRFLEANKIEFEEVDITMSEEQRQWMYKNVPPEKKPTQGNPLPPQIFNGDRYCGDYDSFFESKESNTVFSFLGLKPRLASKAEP
Target,log2 fold change (ibrutinib),log2 fold change [1],log2 fold change (ralimetinib),log2 fold change [2],log2 fold change [3],log2 fold change [4],log2 fold change [5],log2 fold change [6],log2 fold change [7],log2 fold change [8]
SMAP2 (UniProt Q8WU79),-0.008,-0.008,-0.015,-0.01,0.024,0.034,0.019,-0.286 (active),-0.015,0.002
SMARCA4 (UniProt P51532),0.021,-0.007,0.035,0.018,-0.009,-0.003,-0.032,-0.026,0.028,0.012
SFN (UniProt P31947),0.015,0.01,-0.002,0.035,0.016,0.045,0.031,-0.036,-0.004,-0.021
SSNA1 (UniProt O43805),0.187,0.017,-0.049,0.012,0.003,-0.012,-0.026,0.013,0.02,-0.024
SMIM12 (UniProt Q96EX1),0.04,0.013,0.021,-0.049,-0.024,-0.008,-0.002,0.038,-0.064,-0.011
SNRNP40 (UniProt Q96DI7),-0.008,0.026,-0.03,-0.047,-0.02,0.042,0.332 (active),0.02,0.069,0.029
SPATA5L1 (UniProt Q9BVQ7),-0.007,0.02,0.037,-0.054,0.018,-0.004,-0.052,-0.007,0.026,-0.008
STK38 (UniProt Q15208),0.008,0.361 (active),0.036,0.048,0.025,0.006,0.017,0.014,-0.003,0.002
STK25 (UniProt O00506),-0.021,0.165,-0.071,0.007,-0.006,-0.02,-0.038,-0.042,0.035,-0.025
STK4 (UniProt Q13043),0.056,0.324,-0.006,0.007,0.004,-0.023,-0.015,-0.036,0.024,-0.07
SMC4 (UniProt Q9NTJ3),-0.002,-0.005,-0.015,-0.012,-0.009,-0.006,0.002,-0.016,0.023,0.013
SKA1 (UniProt Q96BD8),0.002,0.033,-0.023,-0.017,0.044,0.014,0.066,-0.017,0.033,0.007
SLC26A6 (UniProt Q9BXS9),-0.242,0.018,0.019,-0.056,-0.05,-0.157,-0.022,0.017,0.033,-0.056
SMC3 (UniProt Q9UQE7),0.002,-0.001,-0.023,0.003,-0.002,-0.004,0.01,-0.014,0.011,0.01
SMC4 (UniProt C9JJ64),-0.146,,,,,,,,,
SNAP23 (UniProt O00161),0.021,-0.003,-0.01,0.01,-0.04,-0.015,0.045,0.015,-0.013,0.011
SF3B6 (UniProt Q9Y3B4),0.036,0.004,-0.001,-0.017,-0.002,0.043,0.003,0.002,0.024,-0.007
SYF2 (UniProt O95926),0.094,0.023,-0.019,0.001,-0.02,-0.027,-0.122,0.037,0.066,-0.061
STK26 (UniProt Q9P289),-0.043,0.113,-0.018,0.004,-0.015,-0.021,0.006,-0.028,0.035,-0.025
SMC1B isoform 3 (UniProt Q8NDV3),0.013,0.017,0.07,-0.029,0.001,-0.012,-0.001,0.021,0.026,-0.005
SLC16A1 (UniProt P53985),-0.023,0.002,0.015,0.015,0.003,-0.039,-0.03,0.042,0,-0.006
SLC38A10 (UniProt Q9HBR0),0.103,-0.047,-0.025,-0.056,-0.007,-0.051,-0.018,0.032,-0.001,-0.027
SRP54 (UniProt P61011),-0.039,-0.023,0.031,0.015,0.036,0.034,-0.069,-0.021,0.007,-0.009
SLC12A6 (UniProt Q9UHW9),0.01,-0.021,-0.037,-0.014,0.011,0.001,-0.012,0.012,0.024,-0.021
SRSF9 (UniProt Q13242),-0.009,-0.009,0.001,-0.031,-0.031,-0.019,-0.089,0.047,-0.028,-0.007
TARBP2 (UniProt Q15633),-0.013,0,-0.025,-0.042,0.013,0.074,-0.002,0.029,0.062,-0.015
STUB1 (UniProt Q9UNE7),0.015,0.011,0.005,0,-0.018,0.023,0.032,-0.012,-0.001,-0.019
SH3BGRL2 (UniProt Q9UJC5),-0.014,0.027,0.006,-0.014,0.035,0.03,-0.004,0.036,-0.072,0.053
SMAD9 (UniProt O15198),-0.025,-0.018,-0.034,0.029,0.021,-0.038,0.079,-0.028,-0.072,-0.029
SLC30A9 (UniProt Q6PML9),0.061,0.002,-0.03,0.064,0.021,-0.033,0.008,0.017,-0.213,-0.009
